Experimental data as given in ChEMBL document CHEMBL1157539, “Thousands of chemical starting points for antimalarial lead identification” (Nature, 2010).

What was measured:
Assay type in all cases: functional
[1] = system: Plasmodium falciparum; test: GSK_TCMDC: Inhibition of Plasmodium falciparum 3D7 in whole red blood cells, using parasite LDH activity as an index of growth. Test compounds present at 2uM
[2] = system: Plasmodium falciparum; test: GSK_TCMDC: Inhibition of Plasmodium falciparum Dd2 in whole red blood cells, using parasite LDH activity as an index of growth. Test compounds present at 2uM
[3] = system: HepG2; test: GSK_TCMDC: Percent inhibition of human HepG2 cell line. Test compounds present at 10uM.

Row | SMILES | Inhibition [1] | Inhibition [2] | Inhibition [3]
1 | O=c1cc(NCCCNC2CCCc3c2cc(Cl)c(Cl)c3Cl)[nH]c2ccccc12 (stereo not given) | 100% | 64% | 6%
2 | CC(=O)Nc1nc(C(=O)Nc2cccc(-c3ccc(-c4nc5cc(F)ccc5[nH]4)cc3)c2)cs1 | 100% | 32% | 54%
3 | COc1ccc(N2CCN(c3nc(N)c4cc(OC)c(OC)cc4n3)CC2C)cc1.Cl (stereo not given) | 95% | 0% | 8%
4 | Cc1cccc2nc(-c3ccc(-c4cccc(CNCC5CCCO5)c4)cc3)[nH]c12.O=C(O)C(F)(F)F (stereo not given) | 100% | 50% | 18%
5 | Cc1cc(=NN=CC=Cc2ccccc2)c2cc(F)ccc2[nH]1 | 100% | 36% | 8%
6 | C=CC[C@H](C[C@H](O)[C@H](Cc1ccccc1)NC(=O)c1nn(-c2ccccc2)nc1C)C(=O)NC1CCCCC1 | 94% | 3% | 6%
7 | Cl.c1ccc2c(C3CCN(CCCCOc4ccc5c(c4)CCN(C4CCC4)CC5)CC3)c[nH]c2c1 | 100% | 100% | 80%
8 | COc1ccc2nccc(N3CCC(CCNCc4cc5c(cn4)OCCO5)CC3)c2c1.Cl | 100% | 99% | 26%
9 | CCCCCCOc1ccc(C(=O)NCCCC2CCCN(CCCCCNC(=O)C=Cc3ccc(Cl)c(Cl)c3)C2)cc1 (stereo not given) | 96% | 12% | 20%
10 | COc1ccc(Nc2nccc(-c3cccc(NC(=O)c4cc5cc(F)ccc5[nH]4)c3)n2)cc1 | 92% | 37% | 3%
